Experimental data taken from the supplement of paper PMC6555819.

Columns and labels:
Experiment in all cases: PBM binding z-score (relative to random genomic background probes); higher = stronger binding; sequences stand for … in GC…GCGATTGACAGCGTAGAATGAAGG
[1] = test system: RARb homodimer (NR concentration 270 nM)
Outline: (§1)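 Regression normalization was applied to scanned fluorescence from custom Agilent 4×180K protein-binding microarrays. Before scanning, arrays were incubated 1 h with ligand-free nuclear receptor dimers, and binding was detected with antibodies against each partner (one per run). Binding z-scores use the random background probes as reference.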

[2] = test system: RARg:RXRa (NR concentration 270 nM, RXRa partner concentration 90 nM)
Outline: as §1

[3] = test system: RARg homodimer (NR concentration 270 nM)
Outline: as §1

[4] = test system: RXRa DBDmut IVT, anti-RXR (DBD mutation: RXRa K156A/R161A, NR concentration 90 nM)
Outline: as §1

[5] = test system: RXRa homodimer (NR concentration 180 nM)
Outline: as §1

[6] = test system: THRa:RXRa (NR concentration 90 nM, RXRa partner concentration 90 nM)
Outline: as §1

[7] = test system: THRa homodimer (NR concentration 90 nM)
Outline: as §1

[8] = test system: VDR homodimer (NR concentration 270 nM)
Outline: as §1

Sequence	PBM binding z-score [1]	PBM binding z-score [2]	PBM binding z-score [3]	PBM binding z-score [4]	PBM binding z-score [5]	PBM binding z-score [6]	PBM binding z-score [7]	PBM binding z-score [8]
CCGAGTAGGTTATGGGACATTCAGGCAACGGTGA	0.969	0.533	0.86	0.181	0.607	0.565	0.413	0.326
CCTGCTAGGTCATGGTCGGCTAATCTACAGTATG	2.46	3.92	4.63	1.75	2.82	3.01	1.29	0.379
TCTTGTAGATCAGCAGGTTACGAAAGCTGGCCAA	0.128	-0.124	-0.187	0.505	0.318	0.29	-0.291	-0.293
TCTTGTAGAGCAGCAGGTTAAGAAAGCTGGCCAA	-0.584	-0.394	-0.758	-0.623	-0.14	-0.0931	-1.03	-1.08
CGTCCAAGGTGAATGCTAGGTCAGTGAAAGCATT	2.81	3.71	1.91	-0.198	1.02	3.27	1.59	-0.00133
TAGCCTAGGGCATTGGGCCAGTATAGTACGCATC	0.542	0.434	1.21	-0.706	0.0585	-0.328	-0.611	-0.306
TCTTGTAGATCAAGCAGATTAAGAAAGCCTGAGT	-0.625	-0.157	-0.298	0.446	0.2	-0.439	-0.521	-0.466
CAACCTAGGTCACAGAGGTCAAAGTCCGTGCGTA	5.82	7.61	7.92	3.68	8.52	4.55	3.1	7.57
CTCGAAATGTCGTGCTCAGGTGAGTATACCAAAC	0.0938	0.145	0.0439	0.155	-0.16	1.53	0.939	0.16
ACTAGTTGGTCAGCTGTGGTCACACACAATTCGG	1.25	0.489	0.965	0.13	0.281	1.77	0.0925	0.0683
CAAACTAGGACACAGAGGTCAAAGTCCGTGCGTA	4.68	5.54	5.17	2.31	6.42	4.36	2.5	5.25
GATACAGCGTCAGCTAGAGGCCAGAGTATGGAAA	-0.524	-0.0653	0.0489	-0.648	-0.444	-0.787	-0.942	-0.804
CCTACAGGGCCATTCAGAGGTCATTGATCATATG	4.27	5.34	3.29	1.85	3.85	3.38	1.34	4.16
TCGAGTAGGTTAGTCGGGGAATTCAGCCAACATA	0.122	-0.408	-0.41	0.0963	-0.255	0.163	-0.3	-0.495
TTACCAAGGTTAAGGTCGTTGATCCCTCTGTAGA	2.57	2.63	2.31	1.41	3.4	3.73	3.45	2.83
TCTTGTAGATCATGCAGGTTAAGAAAGCCTGAGT	0.268	0.108	0.0949	0.784	0.65	0.509	-0.0439	0.115
ACTACAGGGTCACTAGGCCAGAGTAGGTACGAAT	3.08	4.68	4.59	2.54	4.84	3.33	0.948	1.82
CCGACTGGGGTATAAGGTTACCATAAGCCAGCCC	0.893	0.542	0.421	-0.174	1.11	2.02	1.21	-0.0356
ATCTCTGGGTAAAAGTTCAGTGAATCCCGAGGAT	2.6	2.36	2.45	0.812	1.69	0.969	-0.0851	1.53
CCTACTGGGCCAAAAAGGACATTGATGCCGATAA	0.641	0.266	0.586	-0.359	-0.202	0.101	-0.447	0.158
CCTACTGGGCCAAAGGTCATTGCTTCCAATGCTC	4.58	5.56	4.3	1.36	5.91	3.37	0.719	2.42
CCGACTGGGGAATAAGGTTACCATAAGCCAGCCC	1.02	0.435	0.223	-0.297	0.812	2.03	1.18	-0.0686
TCGAGTAGGTCACCAATGGGGCATTCAGCTTTCT	3.59	5.11	4.61	0.972	3.44	2.42	-0.0324	0.0095
TCTGCTAGGTCAGTTAGTCAGCTAACGAGCTGCC	1.99	2.4	3.3	0.561	0.813	0.906	-0.364	-0.726
TCTGCTAGGTCATTTGGTCAGCTAACGAGCTGCC	2.97	3.84	4.17	2.58	2.34	2.42	0.658	1.49
ATCTCTAGGTAAAGATAGTTCAGTGACTGCAAAT	1.33	0.534	0.542	0.648	-0.00287	0.905	0.426	0.571
TCGAGTAGGTTACCAATGGCGCATTCAGCTTTCT	0.00418	0.036	0.0712	0.461	0.351	-0.246	-0.453	-0.613
CGTCCAAGGTCAATGCTAAGTCAGTGAAAGCATT	3.83	5.54	6.06	3.39	4.48	3.72	1.98	2.06
TCTTGTAGATCAATAGAGGTAAAGAAAGTGCGCT	-0.162	0.0817	0.0168	0.436	0.364	1.9	-0.539	-0.6
